Screening data (PubChem BioAssay)
Compounds with a hit are over-represented: about 3.1% of the library has one in this group of screens.
Anthrax LF inh2 = blocks Bacillus anthracis lethal factor protease | P15917 | multiplex microsphere protease cleavage assay, LF | inhibition, % at 10 µM | actives 0.12% (n = 360,000) | AID 588501
Target sequence (P15917 whole entry, looked up): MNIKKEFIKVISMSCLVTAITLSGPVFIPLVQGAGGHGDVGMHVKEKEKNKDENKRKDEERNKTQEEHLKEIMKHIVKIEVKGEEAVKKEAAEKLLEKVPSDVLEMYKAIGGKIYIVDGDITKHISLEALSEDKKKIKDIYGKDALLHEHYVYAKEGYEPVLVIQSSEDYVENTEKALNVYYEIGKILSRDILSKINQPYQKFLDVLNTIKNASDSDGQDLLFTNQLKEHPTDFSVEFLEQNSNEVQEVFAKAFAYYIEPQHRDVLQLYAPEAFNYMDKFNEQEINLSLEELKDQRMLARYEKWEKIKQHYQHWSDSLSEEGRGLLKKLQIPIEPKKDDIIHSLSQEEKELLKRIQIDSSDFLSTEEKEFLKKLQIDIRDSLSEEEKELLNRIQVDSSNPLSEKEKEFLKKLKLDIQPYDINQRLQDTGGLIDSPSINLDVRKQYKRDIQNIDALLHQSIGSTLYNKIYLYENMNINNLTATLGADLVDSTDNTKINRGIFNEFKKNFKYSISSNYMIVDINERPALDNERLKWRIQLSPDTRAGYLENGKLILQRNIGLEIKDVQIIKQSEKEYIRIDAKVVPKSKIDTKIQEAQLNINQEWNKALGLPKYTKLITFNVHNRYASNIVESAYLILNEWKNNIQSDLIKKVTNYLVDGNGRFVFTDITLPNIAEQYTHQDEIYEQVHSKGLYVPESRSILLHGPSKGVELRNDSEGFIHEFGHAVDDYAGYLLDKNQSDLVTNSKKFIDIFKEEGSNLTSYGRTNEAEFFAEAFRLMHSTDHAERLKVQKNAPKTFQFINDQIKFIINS
SSB-PriA inh = inhibitors of Klebsiella pneumoniae PriA binding to SSB C-terminal tail | AlphaScreen SSBct-PriA binding, biotinylated peptide | inhibition, % at 33 µM | actives 0.6% (n = 430,000) | AID 1272365; in the data active means inhibition mostly above about 37%, no sharp cut-off; inactive means mostly below about 20%
Bead autofluor = compound fluorescence in toxin protease inhibitor counterscreen | compound autofluorescence counterscreen, microsphere flow cytometry; hits give high values | fluorescence intensity (no concentration beside the values) | actives 3.1% (n = 360,000) | AID 624483; in the data active means fluorescence intensity above about 16000; inconclusive means no clear call, values can overlap the other calls
BoNT F protease = BoNT F light chain protease inhibition; Multiplex microsphere protease cleavage assay, flow cytometry; inhibition, % at 10 µM; actives 0.22% (n = 360,000); in the data active means inhibition above about 35%, passing the limit was not always enough; inconclusive means no clear call, values can overlap the other calls
BoNT A protease = BoNT A light chain protease inhibition; inhibition, % at 10 µM; multiplex microsphere protease substrate cleavage, flow cytometry; actives 0.17% (n = 360,000)
Hits are given with their value. Unless noted, no stated cut-off is given here; in the data, active means inhibition above about 30%; inconclusive means no clear call, values can overlap the other calls; inactive means below that.

`CN1CCc2ccccc2C1C1CCNCC1` (configuration not stated) gave Anthrax LF inh2 inactive, SSB-PriA inh inactive, Bead autofluor 24213, BoNT F protease inactive and BoNT A protease inactive.
Screening CCOC(=O)C1=C(C)NC(C)=C(C(=O)OC)C1c1ccco1 (configuration not stated) returned Anthrax LF inh2 inactive, SSB-PriA inh inactive, Bead autofluor inactive, BoNT F protease inactive and BoNT A protease inactive.
O=S(=O)(Nc1ccc(-c2ccc3nnc(-c4cccs4)n3n2)cc1)c1ccccc1 was read as SSB-PriA inh inactive.
Screening CCn1c(SCc2nc3ccccc3[nH]2)nnc1-c1ccncc1 returned Anthrax LF inh2 inactive, SSB-PriA inh inactive, Bead autofluor inactive, BoNT F protease inactive and BoNT A protease inactive.
Screening COC(=O)c1ccccc1S(=O)(=O)N(CCCO)Cc1cc2c(C)ccc(C)c2[nH]c1=O returned Anthrax LF inh2 inactive, SSB-PriA inh inactive, Bead autofluor 22748, BoNT F protease inactive and BoNT A protease inactive.
For Cc1nc2ncnn2c(C)c1CCC(=O)NCc1ccccc1 the results were Anthrax LF inh2 inactive, SSB-PriA inh inactive, Bead autofluor 20501, BoNT F protease inactive and BoNT A protease inactive.
`COc1ccc(-c2nnc(NC(=O)CSc3nncn3C)s2)c(OC)c1` gave SSB-PriA inh inactive.
`O=C(NCc1nc2ccccc2[nH]1)c1cccc(S(=O)(=O)N2CCOCC2)c1` gave Anthrax LF inh2 inactive, SSB-PriA inh inactive, Bead autofluor 22223, BoNT F protease inactive and BoNT A protease inactive.
`CC1CCCN(C(=O)c2ccc3c(=O)n(Cc4ccc5c(c4)OCO5)c(=S)[nH]c3c2)C1` (configuration not stated) gave Anthrax LF inh2 inactive, SSB-PriA inh inactive, Bead autofluor 22529, BoNT F protease inactive and BoNT A protease inactive.
`OCCN(Cc1ccccc1)Cc1ccc(F)c(F)c1` gave Anthrax LF inh2 inactive, SSB-PriA inh inactive, Bead autofluor 20266, BoNT F protease inactive and BoNT A protease inactive.
Screening CSc1ccccc1NC(=O)CCc1csc(NC(=O)c2cccs2)n1 returned SSB-PriA inh inactive.
`CCOC(=O)NC(=O)c1cn(N(C)c2ncc(C(F)(F)F)cc2Cl)c(=O)[nH]c1=O` gave Anthrax LF inh2 inactive, SSB-PriA inh inactive, Bead autofluor 21416, BoNT F protease inactive and BoNT A protease inactive.
COc1ccccc1Cn1c(=S)[nH]c2cc(C(=O)N3CCCC3)ccc2c1=O was read as Anthrax LF inh2 inactive, SSB-PriA inh inactive, Bead autofluor inactive, BoNT F protease inactive and BoNT A protease inactive.
Screening C=CCn1c(O)c(C(CC)=NCCc2ccccc2)c(=O)[nH]c1=O returned Anthrax LF inh2 inactive, SSB-PriA inh inactive, Bead autofluor 22909, BoNT F protease inactive and BoNT A protease inconclusive.
`COCCNC(=O)Cn1nc2c(c1NC(=O)CC1CCCC1)CSC2` gave SSB-PriA inh inactive.
Screening Cc1ccnc(Sc2ccc([N+](=O)[O-])cc2[N+](=O)[O-])n1 returned Anthrax LF inh2 inactive, SSB-PriA inh inactive, Bead autofluor 21298, BoNT F protease inactive and BoNT A protease inactive.
Screening O=C(C1CC2C=CC1C2)N1CCN(c2ccccc2)CC1 (configuration not stated) returned Anthrax LF inh2 inactive, SSB-PriA inh inactive, Bead autofluor inactive, BoNT F protease inactive and BoNT A protease inactive.
Clc1ncccc1-c1nc2ccccc2n1Cc1ccccc1 was read as Anthrax LF inh2 inactive, SSB-PriA inh inactive, Bead autofluor 20310, BoNT F protease inactive and BoNT A protease inconclusive.
`O=C(CSc1nc(-c2ccccc2)nc2c1Cc1ccccc1O2)Nc1ccccc1C(F)(F)F` gave SSB-PriA inh inactive.
`CC[C@H](C)NC(=O)CCCCCn1c(=S)[nH]c2c([nH]c3ccc(OC)cc32)c1=O` gave Anthrax LF inh2 inactive, SSB-PriA inh inactive, Bead autofluor inactive, BoNT F protease inactive and BoNT A protease inactive.
COc1ccc(N(CC(=O)N/N=C/c2ccc(-c3ccc([N+](=O)[O-])cc3)o2)S(=O)(=O)c2ccc(C)cc2)cc1Cl was read as Anthrax LF inh2 44, Bead autofluor inactive, BoNT F protease 42 and BoNT A protease 56.
`CN1CCN(c2oc(COc3ccc(-c4ccccc4)cc3)nc2C#N)CC1` gave Anthrax LF inh2 inactive, SSB-PriA inh 60, Bead autofluor inactive, BoNT F protease inactive and BoNT A protease inactive.
CCOc1ccccc1NC(=O)CN1CCN(c2nccn2-c2cccc(Cl)c2)CC1 was read as SSB-PriA inh 59.
`O=C(Nc1nnc(C2CCCCC2)s1)c1cccs1` gave Anthrax LF inh2 inconclusive, SSB-PriA inh inactive, Bead autofluor inactive, BoNT F protease inactive and BoNT A protease inconclusive.
